# Entries with a potency or affinity are not part of this list.
# Experiments:
# [1] = test system: Klebsiella pneumoniae; settings: Concentration 32 ug.mL-1;; ASSAY_TEST Inhibition of Bacterial Growth; detection method Absorption (OD600); MEDIA CAMHB; plate type 384well; NBS; CORNING #3640; time 18 hr
# [2] = test system: Candida albicans; settings: Concentration 32 ug.mL-1; ASSAY_TEST Inhibition of Fungal Growth; detection method Absorption (OD530)
# [3] = test system: Cryptococcus neoformans; settings: Concentration 32 ug.mL-1; ASSAY_TEST Inhibition of Fungal Growth; detection method Resazurin; Absorption (OD600-OD570); plate type 384well; NBS; CORNING #3640
SMILES,Inhibition [1],Inhibition [2],Inhibition [3]
CC(=O)c1cccc(NC(=O)CSc2nnc3ccc(C(=O)Nc4cccc(F)c4)cn23)c1,7.28%,5.29%,-6.79%
Cc1ccc(NC(=O)CSc2nc3ccccc3n3c(C)nnc23)c(Br)c1,14.29%,22.27%,-9.59%
COc1ccc(-c2cc3c4nn(CC(=O)N5CCCc6ccccc65)c(=O)n4ccn3n2)cc1,10.34%,3.82%,-13.79%
O=C(CCc1nnc2c(N3CCCCC3)nc3ccccc3n12)NCc1ccccc1Cl,12.77%,4.01%,-16.16%
Cc1ccc(Cl)cc1NC(=O)Cn1nc2c(N3CCOCC3)nc3ccccc3n2c1=O,0.47%,3.17%,-17.81%
COc1ccc(NC(=O)CSc2nc3ccccc3n3c(C(C)C)nnc23)c(OC)c1,7.3%,2.71%,-21.27%
Cc1ccc(-c2ccc3nn(Cc4cccc(F)c4)c(=O)n3n2)cc1C,7.96%,2.65%,-8.66%
CCCCn1c(=O)c2sccc2n2c(=O)n(CC(=O)N3CCCC(C(=O)OCC)C3)nc12 (centres undefined),-2.03%,-3.31%,-9.46%
Cc1ccc(Sc2ccc3nn(CC(=O)Nc4ccc(Br)c(C)c4)c(=O)n3n2)cc1,2.67%,11.69%,-8.57%
O=S(=O)(c1ccc2nncn2c1)N(Cc1cc(F)cc(F)c1)c1ccc(F)c(F)c1,12.12%,1.89%,-12.17%
CCOc1ccc(NC(=O)Cn2nc3c4cc(-c5ccc(C)cc5)nn4ccn3c2=O)cc1,14.64%,1.16%,-37.08%
C=Cc1ccc(CSc2nnc3c(=O)n(-c4ccc(Br)cc4)ccn23)cc1,3.16%,0.16%,-7.54%
CCOC(=O)c1ccc(NC(=O)Cn2nc3ccc(SCc4ccc(Cl)cc4)nn3c2=O)cc1,5.68%,34.69%,-19.64%
Cc1nnc2c(=O)n(CC(=O)Nc3ccc(F)cc3)c3ccccc3n12,10.46%,0.41%,-6.03%
O=c1c2nn(Cc3ccccc3F)c(=O)n2ccn1-c1ccccc1,4.89%,1.22%,-10.1%
COc1cc(OC)c(NC(=O)Cn2nc3c(N4CCOCC4)nccn3c2=O)cc1Cl,1.91%,3.65%,-8.41%
O=C(Cn1nc2c3cc(-c4ccc(Cl)cc4)nn3ccn2c1=O)NC1CCCC1,4.67%,2.49%,-18.35%

SMILES,Inhibition [1],Inhibition [2],Inhibition [3]
Cc1ccc(-c2cc3c4nn(CC(=O)Nc5ccccc5Br)c(=O)n4ccn3n2)cc1C,18.24%,-0.22%,-11.06%
CCc1ccc(NC(=O)Cn2nc3cc(C)nc(Nc4ccc(C)c(F)c4)n3c2=O)cc1,10.82%,3.74%,-2.27%
CCc1ccccc1Sc1nccn2c(=O)n(CC(=O)Nc3ccc(C)cc3)nc12,-4.69%,39.33%,-9.26%
O=C(CCc1nnc2c(N3CCCCC3)nc3ccccc3n12)NCc1ccc2c(c1)OCO2,14.18%,10.16%,-25.55%
O=C(Cn1nc2c(SCc3ccccc3)nccn2c1=O)NCc1ccc(Cl)cc1,-3.05%,1.33%,-17.24%
CC(=O)c1ccc(NC(=O)Cn2nc3ccc(-c4ccc(C)cc4)nn3c2=O)cc1,11.92%,4.12%,-11.07%
Cc1ccc(NC(=O)Cn2nc3cc(C)nc(Nc4ccc(F)c(C)c4)n3c2=O)cc1,11.85%,7.21%,-5.79%
Cc1cc2nn(CC(=O)Nc3cc(F)cc(F)c3)c(=O)n2c(Nc2ccc(F)c(C)c2)n1,18.09%,3.34%,-11.58%
COc1cc(OC)c(NC(=O)Cn2nc3c(SC4CCCCC4)nccn3c2=O)cc1Cl,9.62%,7.28%,-20.84%
COc1cccc(NC(=O)Cn2nc3c4cc(-c5ccc(Cl)cc5)nn4ccn3c2=O)c1,8.34%,4.47%,-4.67%
COc1ccc(-c2cc3c4nnc(SCC(=O)NCc5cccc(OC)c5OC)n4ccn3n2)cc1,6.86%,0.88%,-15.85%
COc1cc(NC(=O)Cn2nc3c4c5c(sc4ncn3c2=O)CCCC5)cc(OC)c1,4.67%,7.26%,-16.68%
CCCCn1c(=O)c2sccc2n2c(=O)n(CC(=O)NC(C)CC)nc12 (centres undefined),-2.58%,3.27%,-15.7%
Cc1ccc(C)c(CSc2nnc3c(=O)n(-c4ccc(Br)cc4)ccn23)c1,7.74%,3.39%,-4.05%
CCc1ccc(N(Cc2ccccc2)S(=O)(=O)c2cccn3c(C)nnc23)cc1,5.96%,-1.36%,-9.98%
Cc1nnc2c(SCC(=O)Nc3cccc(Br)c3)nc3ccccc3n12,10.33%,5.04%,-3.71%
